Screen size: about 310,000 compounds; about 14,000 (4.5%) showed an effect of 50% or more. Effects have a minus sign here. Shown is part of a subset that was picked to be rich in strong results.
target: human ether-à-go-go-related gene (hERG) potassium channel (human, UniProt Q12809); assay: primary screen, population patch clamp on CHO cells stably expressing hERG; higher = less effect of the substance
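Note: peak tail current of the secondary pulse compared with the same well before compound.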

human ether-à-go-go-related gene (hERG) potassium channel, sequence (Q12809 whole entry, looked up): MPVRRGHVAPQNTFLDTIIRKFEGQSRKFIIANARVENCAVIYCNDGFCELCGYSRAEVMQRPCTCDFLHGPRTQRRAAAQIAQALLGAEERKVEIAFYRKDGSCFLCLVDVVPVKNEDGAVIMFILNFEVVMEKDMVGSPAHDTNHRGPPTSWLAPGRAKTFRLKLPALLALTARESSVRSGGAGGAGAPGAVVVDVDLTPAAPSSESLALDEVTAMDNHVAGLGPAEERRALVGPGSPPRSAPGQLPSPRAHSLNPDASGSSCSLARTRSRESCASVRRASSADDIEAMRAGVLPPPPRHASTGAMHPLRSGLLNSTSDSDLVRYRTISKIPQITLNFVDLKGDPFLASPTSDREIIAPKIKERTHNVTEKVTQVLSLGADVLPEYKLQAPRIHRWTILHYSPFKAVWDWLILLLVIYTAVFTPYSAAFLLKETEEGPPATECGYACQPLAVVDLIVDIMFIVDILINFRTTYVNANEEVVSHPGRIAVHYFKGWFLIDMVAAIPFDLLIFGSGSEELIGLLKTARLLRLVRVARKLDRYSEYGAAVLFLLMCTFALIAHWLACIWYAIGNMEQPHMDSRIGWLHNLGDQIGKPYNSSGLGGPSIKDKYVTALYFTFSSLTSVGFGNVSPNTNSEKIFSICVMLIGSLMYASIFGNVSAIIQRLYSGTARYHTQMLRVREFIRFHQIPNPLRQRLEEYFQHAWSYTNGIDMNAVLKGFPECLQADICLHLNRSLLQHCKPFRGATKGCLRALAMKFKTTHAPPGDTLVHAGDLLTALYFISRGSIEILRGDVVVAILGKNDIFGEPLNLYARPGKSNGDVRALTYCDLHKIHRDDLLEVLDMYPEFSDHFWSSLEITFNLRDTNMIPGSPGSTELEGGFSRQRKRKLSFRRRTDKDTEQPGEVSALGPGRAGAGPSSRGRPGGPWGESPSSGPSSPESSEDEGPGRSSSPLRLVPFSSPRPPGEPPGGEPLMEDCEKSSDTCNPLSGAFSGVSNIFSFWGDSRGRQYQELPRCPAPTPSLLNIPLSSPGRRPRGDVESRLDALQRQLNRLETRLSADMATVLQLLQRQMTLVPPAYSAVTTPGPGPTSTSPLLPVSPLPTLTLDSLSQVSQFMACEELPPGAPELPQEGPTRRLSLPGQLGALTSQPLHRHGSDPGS

Row | SMILES | hERG current change (%, negative = inhibition) at 10uM [%]
1 | CN(C)CCCNC(=O)/C(=C/c1ccc(-c2ccc([N+](=O)[O-])cc2)o1)NC(=O)c1ccccc1 | -73.6
2 | CCOc1ccc(S(=O)(=O)N(CC(=O)Nc2cccnc2)c2ccc(F)cc2)cc1 | 2.96
3 | Cl.OCCNc1nc(N2CCN(Cc3ccccc3)CC2)nc2ccccc12 | -68.3
4 | O=S(=O)(c1ccc(Cl)cc1)N1CCN(C2CCN(Cc3ccccc3)CC2)CC1 | -71.4
5 | CCc1ccc(NC(=O)C/C(C)=N/NC(=O)COc2ccc(C)cc2Br)cc1 | -30.5
6 | C=CCn1c(SCCN2CCOCC2)nc2c1c(=O)[nH]c(=O)n2C | 8.38
7 | CCOC(CNC(=O)c1cccn2c(=O)c3c(C)c(C)sc3nc12)OCC | -12.5
8 | NC(=O)c1ccc(NC(=O)c2cc(S(=O)(=O)N3CCCCC3)ccc2N2CCOCC2)cc1 | -13.9
9 | COc1ccc(NC(=O)COC(=O)c2cc([N+](=O)[O-])ccc2N2CCOCC2)cc1 | -29.3
10 | COCCn1nnnc1C(c1ccc(Cl)cc1)N1CCN(C(=O)c2ccco2)CC1.Cl (stereo not drawn) | -22.4
11 | COC(=O)Cc1ccc(NC(=O)c2ccc3c(c2)C(=O)N(Cc2ccco2)C3=O)cc1 | -2.43
12 | COCCNC(=S)Nc1ccc2nc(N3CCN(C)CC3)cc(C)c2c1 | 8.03
13 | Cc1ccc(C(=O)NCC2CCCN2S(=O)(=O)c2ccc(C)cc2)cc1 (stereo not drawn) | -33.8
14 | C=CCn1c(SCc2ccc(C#N)cc2)nnc1-c1ccccc1 | -57.8
15 | CC1(C)CC2CC(C)(CN2C(=O)c2ccc([N+](=O)[O-])cc2)C1 (stereo not drawn) | -62.4
16 | Cc1ccc(-n2nnnc2SCC(=O)c2c(N)n(C3CC3)c(=O)[nH]c2=O)cc1C | -10.6
17 | CCCCCC(=O)Nc1cc(N(C)C)nc2ccccc12 | -74.9
18 | COc1ccc(S(=O)(=O)N2Cc3ccccc3CC2C(=O)O)cc1 (stereo not drawn) | -13.1
19 | Cc1nn(-c2ccccc2)c(C)c1NC(=O)COc1ccc(C#N)cc1 | -36.9

Row | SMILES | hERG current change (%, negative = inhibition) at 10uM [%]
20 | CCOC(=O)C1=NN(c2ccc(Cl)cc2)C(c2ccccc2)CC1=O (stereo not drawn) | -5.12
21 | O=C(Nc1ccc2c(c1)OCO2)c1cc(-c2cccc(O)c2)on1 | -63.1
22 | CCn1cc(C(=O)NCC(C)C)c(=O)c2cc(F)c(N3CCN(C(=O)c4ccco4)CC3)cc21 | -59.9
23 | O=C(O)COCC(=O)Nc1ccc(OCCc2ccccc2)cc1 | 11.8
24 | COc1ccc(N2CCN(C(=O)CCS(=O)(=O)c3ccc(OC)cc3)CC2)cc1 | -19.3
25 | COc1ccc(S(=O)(=O)NCc2ccc(C(=O)NCCCN3CC(C)CC(C)C3)cc2)cc1 (stereo not drawn) | -28.1
26 | Cc1nc(CNC(=O)C2CCC(=O)N(Cc3cccc(F)c3)C2)sc1C (stereo not drawn) | 5.68
27 | Cc1cccn2c(CN(C)C3CCOC3)c(C(=O)N3CCCCC3)nc12 (stereo not drawn) | 32.3
28 | Cc1cccn2c(=O)c3cc(C(=O)NCCN4CCOCC4)c(=N)n(Cc4cccnc4)c3nc12 | -18.4
29 | Cc1ccc(N)c(C(=O)CCCCC(=O)O)c1 | 7.01
30 | COc1ccc(NC(=O)C23CC4CC(C2)CC(n2cnc(Br)n2)(C4)C3)c(C)c1 | -9.06
31 | CCOC(=O)N1CCN(C(=O)CSc2nnc(COc3ccc(Cl)cc3)o2)CC1 | -37.8
32 | CCCCC[C@H]1CN(CCCC)C(=O)[C@@H]1CC(=O)NCc1ccc(OC)cc1 | -71
33 | CN(C)CCN(C(=O)c1ccc2c(c1)OCCO2)c1nc2cc3c(cc2s1)OCO3.Cl | -41.9
34 | Cc1ccc(C)c(S(=O)(=O)N2CCN(C(=O)Nc3ccccc3)CC2)c1 | -26.1
35 | C=CCN1CC2(c3ccccc3)CN(CC=C)CC(c3ccccc3)(C1)C2=O | -19.3
36 | Cc1cccc(Cn2c(N(C)Cc3ccccc3)nc3c2c(=O)[nH]c(=O)n3C)c1 | -9.99
37 | Cc1sc(NC(=O)c2ccco2)c(C(c2cccnc2)N2CCCC2)c1C (stereo not drawn) | -8.45
38 | COc1ccc(OC)c(-c2nn(-c3ccccc3)cc2C(=O)NCC2CCCO2)c1 (stereo not drawn) | 2.13

Row | SMILES | hERG current change (%, negative = inhibition) at 10uM [%]
39 | Cc1ccc(N(CC2CO2)S(=O)(=O)c2ccccc2[N+](=O)[O-])cc1 (stereo not drawn) | 1.23
40 | COc1ccc(O)c(CN2CCCC(N3CCc4ccccc4C3)C2)c1 (stereo not drawn) | -46.6
41 | CCOC(=O)c1[nH]cnc1C(=O)Nc1cccc(OC)c1 | 2.14
42 | O=C(N/N=C/c1cccs1)C1CC(=O)N(c2ccccc2)C1 (stereo not drawn) | -8.24
43 | NC(=O)CSc1nc(-c2ccccc2)nc2c1CCCC2 | 5.92
44 | COC(=O)[C@H](C)NC(=O)Nc1cc(OC)ccc1OC | -8.76
45 | COc1ccc(NC(=O)NNC(=O)COc2ccc3cc(Br)ccc3c2)cc1OC | 5.68
46 | CCOc1ccc(NC(=O)CSc2ccc3nnc(-c4ccccn4)n3n2)cc1 | -54.3
47 | COc1ccc2c(c1OC)C(=O)N(c1nc(SC)n[nH]1)C2=O | 18.3
48 | COc1ccc(C(C)=O)cc1CSC(=N)N.Cl | 9.4
49 | COc1ccc2[nH]c(=O)c(CN(CCN(C)C)C(=O)NCc3ccccc3)cc2c1 | 9.31
50 | Cc1ccccc1-c1cnn(-c2cccc([N+](=O)[O-])c2)c1N | -56.7
51 | N#Cc1ccc(OCC(=O)OCCCOC(=O)COc2ccc(C#N)cc2)cc1 | -66.8
52 | CC(C)Cc1cc(CN2CCC(CO)(Cc3ccccc3)CC2)[nH]n1 | -71.6
53 | O=C1c2ccc([N+](=O)[O-])cc2C(=O)N1c1ccc([N+](=O)[O-])cn1 | 14.5
54 | CCOC(=O)c1oc2ccc(OC)cc2c1NC(=O)CN1CCN(C)CC1.Cl | -5.54
55 | Cc1ccccc1Cn1c(-c2ccc(=O)[nH]c2)nc2ccccc21 | -11.4
56 | COCCN=c1scc(-c2ccccc2)n1/N=C/c1c[nH]c2ccccc12 | 18.7
57 | CCOC(=O)C1CCCN(C(=O)c2ccc([N+](=O)[O-])cc2)C1 (stereo not drawn) | -14.4
